Measured values from PubChem BioAssay AID1159580 (chemical genetic matrix, 2015).
Among all 5,500 compounds or so, about 2,000 (36%) were called active. Not shown: some 18% with an inconclusive outcome. No stated cut-off is given here; in the data, active means normalized growth mostly below about 0.91 (no sharp cut-off); inconclusive means no clear call, values can overlap the other calls; inactive means mostly above about 0.92. This is one part of the list.

Test: chemical genetic growth profiling, strain panel (AID 1159580);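 further: tested at 20 µM; growth read once vehicle control cultures reached saturation at 30 °C; 1 = growth at the plate median or of vehicle wells; lower values mean less growth of the strain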
Conditions: S. cerevisiae deletion strains, growth OD

Measured: normalized growth

CCCCCCCCCCCC1=C(O)C(=O)C=C(O)C1=O
inactive: locus YBR021W, strain FUR4, hits give low values 0.916 | locus YBR229C, strain ROT2, hits give low values 1 | locus YDL005C, strain med2, hits give low values 0.961 | locus YDL040C, strain nat1, hits give low values 0.95 | locus YDL101C, strain DUN1, hits give low values 0.994 | locus YDL134C, strain PPH21, hits give low values 0.956 | locus YDR318W, strain mcm21, hits give low values 0.955 | locus YDR388W, hits give low values 0.98 | locus YER016W, strain bim1, hits give low values 0.944 | locus YER110C, hits give low values 0.976 | locus YER155C, strain BEM2, hits give low values 0.925 | locus YER167W, strain BCK2, hits give low values 0.952 | locus YGL240W, strain doc1, hits give low values 0.923 | locus YGL248W, strain PDE1, hits give low values 0.92 | locus YGR252W, strain gcn5, hits give low values 0.95 | locus YHR079C, strain IRE1 (second series), hits give low values 0.991 | locus YHR094C, strain hxt1, hits give low values 0.994 | locus YIL073C, strain SPO22, hits give low values 0.933 | locus YIR030C, strain dcg1, hits give low values 0.972 | locus YJL129C, strain trk1, hits give low values 0.999 | locus YJL134W, strain LCB3, hits give low values 0.984
active: locus YAL013W, strain DEP1, hits give low values 0.662 | locus YAL021C, strain ccr4, hits give low values 0.835 | locus YAL026C, strain drs2, hits give low values 0.394 | locus YAL030W, strain snc1, hits give low values 0.889 | locus YBL061C, strain skt5, hits give low values 0.795 | locus YBR009C, strain hhf1, hits give low values 0.853 | locus YBR023C, strain chs3, hits give low values 0.815 | locus YBR171W, strain sec66, hits give low values 0.853 | locus YBR231C, strain swc5, hits give low values 0.77 | locus YBR279W, strain paf1, hits give low values 0.762 | locus YCL011C, strain gbp2, hits give low values 0.822 | locus YCL016C, strain dcc1, hits give low values 0.886 | locus YCL029C, strain bik1, hits give low values 0.89 | locus YCL061C, strain MRC1, hits give low values 0.628 | locus YCL069W, strain vba3, hits give low values 0.538 | locus YCR088W, strain abp1, hits give low values 0.723 | locus YDL035C, strain GPR1, hits give low values 0.525 | locus YDL074C, strain BRE1, hits give low values 0.365 | locus YDL185W, strain tfp1, hits give low values 0.503 | locus YDL192W, strain arf1, hits give low values 0.834 | locus YDR001C, strain nth1, hits give low values 0.786 | locus YDR069C, strain doa4, hits give low values 0.692 | locus YDR101C, strain arx1, hits give low values 0.871 | locus YDR137W, strain rgp1, hits give low values 0.81 | locus YDR150W, strain NUM1, hits give low values 0.673 | locus YDR159W, strain sac3, hits give low values 0.822 | locus YDR162C, strain NBP2, hits give low values 0.338 | locus YDR195W, strain ref2 0.853 | locus YDR297W, strain sur2, hits give low values 0.87 | locus YDR334W, strain swr1, hits give low values 0.259 | locus YDR335W, strain msn5, hits give low values 0.599 | locus YDR392W, strain spt3, hits give low values 0.16 | locus YDR502C, strain sam2, hits give low values 0.886 | locus YEL003W, strain gim4, hits give low values 0.851 | locus YEL037C, strain rad23, hits give low values 0.467 | locus YEL061C, strain CIN8 (second series), hits give low values 0.493 | locus YEL061C, strain CIN8, hits give low values 0.665 | locus YER015W, strain faa2, hits give low values 0.748 | locus YER111C, strain swi4, hits give low values 0.265 | locus YER155C, strain BEM2 (second series), hits give low values 0.615 | locus YFR010W, strain ubp6, hits give low values 0.507 | locus YGL078C, strain dbp3, hits give low values 0.822 | locus YGL086W, strain mad1, hits give low values 0.798 | locus YGL167C, strain pmr1, hits give low values 0.882 | locus YGL173C, strain kem1, hits give low values 0.703 | locus YGL227W, strain vid30, hits give low values 0.909 | locus YGL253W, strain hxk2, hits give low values 0.359 | locus YGR078C, strain PAC10, hits give low values 0.684 | locus YGR135W, strain pre9, hits give low values 0.888 | locus YHR013C, strain ard1, hits give low values 0.743 | locus YHR027C, strain rpn1, hits give low values 0.605 | locus YHR030C, strain SLT2, hits give low values 0.596 | locus YHR129C, strain ARP1, hits give low values 0.67 | locus YHR142W, strain chs7, hits give low values 0.274 | locus YHR200W, strain rpn10, hits give low values 0.89 | locus YIL066C, strain RNR3, hits give low values 0.856 | locus YIL125W, strain kgd1, hits give low values 0.623 | locus YJL092W, strain hpr5, hits give low values 0.684 | locus YJL095W, strain BCK1 (second series), hits give low values 0.88 | locus YJL095W, strain BCK1, hits give low values 0.68 | locus YJL115W, strain asf1, hits give low values 0.72 | locus YJL154C, strain vps35, hits give low values 0.521 | locus YJL164C, strain tpk1, hits give low values 0.83 | locus YJL166W, strain qcr8, hits give low values 0.792
